About 3,000 (1%) of roughly 290,000 compounds were called active. The sample as a whole holds a higher share of actives than the screen did. Unmarked numbers belong to inactive results. Rule as the data show it: active = inhibition mostly above about 36% (no sharp cut-off); inactive = mostly below about 34%.
Assay: NOD1 signaling inhibitors, primary screen, cell-based, luminescence, uHTS (AID 1578);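 also: HEK-293T reporter cells stimulated with the NOD1 agonist gamma-tri-DAP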
Conditions: NOD1-driven NF-kB luciferase reporter cells, at 4 µM, hits give high values

| Structure (SMILES) | inhibition |
| --- | --- |
| CNC(=O)CCc1[nH]c2ccccc2c1Sc1ccccc1 | 2.6% |
| COc1cccc(-c2c[nH]c(=O)[nH]c2=O)c1 | -6.8% |
| CCOc1ccc2cc(/C=C/C(=O)c3ccco3)c(Cl)nc2c1 | 1.7% |
| N#C/C(=C(/O)COC(=O)c1ccc(C#N)cc1)c1nc2ccccc2s1 | -35.4% |
| CCCCNC(=S)N(C)/N=C/c1ccc(F)cc1 | 100% (active) |
| COc1ccc(-c2oc(NC(=O)CCl)c(C#N)c2-c2ccc(OC)cc2)cc1 | 71.1% (active) |
| O=C(Cc1ccccc1)NN1C(=O)C2C3C=CC(C3)[C@@H]2C1=O (stereo not given in full) | -12.9% |
| Cc1ccc(-c2noc(C3CCCCC3)n2)cc1 | -58.2% |
| COc1ccc(NS(=O)(=O)c2cccc(C(=O)OCC(=O)NC3CC3)c2)cc1 | 7.3% |
| Fc1ccc(CNCC2CCCO2)cc1 (stereo not given) | 2.2% |
| COc1ccc(NS(=O)(=O)c2ccc(Br)cc2)cn1 | -35.5% |
| Cc1ccc(OCC(=O)NC(C)c2ccc(Cl)c(Cl)c2)c([N+](=O)[O-])n1 (stereo not given) | -30.1% |
| CN(C)Cc1ccc(F)cc1Sc1cc(Cl)ccc1Cl | 63.7% (active) |
| CCCCN(C)C(=O)Cn1nc(-c2ccc(Cl)cc2)ccc1=O | -9.3% |
| N#Cc1c(Cl)nc(SCc2ccccc2)nc1-c1ccccc1 | 32.4% |
| CCSC(=S)c1c(C)[nH]n(-c2ccccc2)c1=O | 1.7% |
| CN(C[C@H](CC1CCCCC1)N(C[C@H](Cc1ccccc1)N(CCc1ccccc1)N=O)N=O)N=O | -18.5% |
| Cc1ccc(NC(=O)COC(=O)C(NS(=O)(=O)c2ccc(Cl)cc2)C(C)O)c(Br)c1 (stereo not given) | -22.2% |
| Cn1cccc1C(NC(=O)c1ccccc1)C(Cl)(Cl)Cl (stereo not given) | -0.5% |
| CC(C)C(=O)N1CCC2(CC1)Oc1ccc(Cl)cc1C(=O)C21CC(c2ccc(Cl)cc2)=NO1 (stereo not given) | -3.8% |
| CCn1cc(/C=N/NC(=O)c2cc3c(ccc4ccccc43)o2)c2ccccc21 | 32% |
| Cc1ccc(C2C(C=Nc3c(C)n(C)n(-c4ccccc4)c3=O)=C(c3ccccc3)Oc3ccccc32)cc1 (stereo not given) | 29.1% |
| CCCCCn1c(=O)[nH]c2cc(C(=O)N3CCN(CC)CC3)ccc2c1=O | -4% |
| COc1ccc(C2C(C#N)=C(N)N(c3cccnc3)C3=C2C(=O)CC(C)(C)C3)cc1OC (stereo not given) | 63.5% (active) |
| Cc1cnc(C(=O)Nc2ccc(C(=O)N(C)C3CCCCC3)cc2)cn1 | -6.2% |

| Structure (SMILES) | inhibition |
| --- | --- |
| Cc1cc(C)cc(C(=O)NCC(=O)NCc2ccc(S(N)(=O)=O)cc2)c1 | -5.1% |
| O=C(CN1CCN(Cc2ccccc2)CC1)Nc1ccc([N+](=O)[O-])cc1C(=O)Nc1ccccc1F | -2.7% |
| Cc1nnc(SCC(=O)NC(=O)Nc2ccc3c(c2)OCCO3)s1 | -25.8% |
| CC(C)N(C)Cc1nnnn1CC(=O)N(C)Cc1cccc(Cl)c1 | -14.1% |
| CCc1ccc(CNc2ccc3c(c2)ncn3CC)cc1 | -16.7% |
| Cn1c(=O)c2c(nc(N/N=C/c3ccc(OC(=O)c4ccco4)cc3)n2Cc2ccccc2)n(C)c1=O | 26.6% |
| CCOc1ccc(NC(=O)C2CCN(S(=O)(=O)c3ccc4c(c3)CC(C)N4C(C)=O)CC2)cc1 (stereo not given) | -19.4% |
| CCOc1ccc2c(c1)OC(c1ccccc1)(C(F)(F)F)NC2=O (stereo not given) | -42.1% |
| CCNCc1cc(Cl)cc(OC)c1OC(C)C | 17.6% |
| COc1ccc(-c2cn[nH]c2-c2ccc(OCc3ccc([N+](=O)[O-])cc3)cc2O)cc1 | 91.5% (active) |
| O=C(N/N=C/c1ccccn1)c1ccc(Br)cc1 | 103% (active) |
| COc1ccccc1N(C)S(=O)(=O)c1ccc(Cl)c(C(=O)NCCCN2CCOCC2)c1 | -22.8% |
| O=C(O)c1cccc(Nc2nc3ccccc3nc2NS(=O)(=O)c2cccs2)c1 | -74.2% |
| Cc1ccc(C(=O)Nc2cccc(C(F)(F)F)c2)cc1Nc1cnccn1 | -3.7% |
| Nc1nonc1-n1nnc(C(=O)N/N=C/c2ccc(OCc3ccccc3)cc2)c1COc1ccc(F)cc1 | -0.6% |
| CN(CCO)c1ccc(/C=N/Nc2nncc3ccccc23)cc1 | 57.1% (active) |
| O=C(c1cc2sccc2n1Cc1ccc(F)cc1)N1CCCc2ccccc21 | -9% |
| O=Cc1ccc(OC(=O)CCCCC(=O)Oc2ccc(C=O)cc2)cc1 | 4.4% |
| O=C(NCc1ccccc1)C1CCCN(S(=O)(=O)c2ccc(-n3cnnn3)cc2)C1 (stereo not given) | 34.5% |
| O=C1CCc2cc(S(=O)(=O)NC(Cc3ccccc3)C(=O)NC3CCCC3)ccc2N1 (stereo not given) | -11.4% |
| O=C(COC(=O)Cc1ccc(-c2ccccc2)cc1)NCc1ccc(F)cc1 | -4.2% |
| Cc1cccc(Nc2nc(NCC3CCCO3)nc(N)c2[N+](=O)[O-])c1 (stereo not given) | -27.5% |
| COc1cccc(OCc2cc(C(=O)NCc3ccccn3)no2)c1 | -60.1% |
| Nc1ccccc1Nc1cc(-c2ccccc2)[nH]n1 | 48.4% (active) |
| N#C/C(=C(/O)c1ccc(Cl)cc1)c1nc2ccccc2[nH]1 | 3.5% |

| Structure (SMILES) | inhibition |
| --- | --- |
| O=[N+]([O-])c1ccccc1C1Nc2cccc3cccc(c23)N1 | 105% (active) |
| Fc1ccc(NC(=S)NCc2cccnc2)cc1 | -21.1% |
| Cc1coc2cc3oc(=O)c(CC(=O)N[C@@H](CC(C)C)C(=O)O)c(C)c3cc12 | -5.8% |
| CCOc1ccc(/C=C/c2nc(C#N)c(NCCCOC)o2)cc1 | -11.6% |
| Nc1ccccc1C#CC(=O)c1ccccc1 | 58.4% (active) |
| O=C(NCCc1ccco1)C(=O)NCC1OCCCN1S(=O)(=O)c1ccc(F)cc1 (stereo not given) | 10.4% |
| CCOC(=O)Cc1cnc(NC(=O)Cn2nnc(-c3ccc(OCC)cc3)n2)s1 | 0.4% |
| O=C(O)c1ccc(Cl)cc1NC(=O)C1CCCO1 (stereo not given) | -22% |
| CCc1ccc(-n2nnnc2SCC(=O)Nc2ccc(NC(C)=O)cc2)cc1 | -3.5% |
| Cc1n[nH]c(C)c1CCCCOc1ccc([N+](=O)[O-])cc1 | -1.4% |
| Cc1cc(C)cc(NC(=S)N2CCN(S(=O)(=O)c3ccccc3)CC2)c1 | -17.6% |
| Cc1ccc(N2CN=c3s/c(=C\c4ccccn4)c(=O)n3C2)cc1 | -21.2% |
| Cc1ccc(NS(=O)(=O)c2c(C)[nH]c(C)c2C(=O)N2CCCCC2)cc1F | -24.4% |
| O=C(c1ccccc1)N1CCN(Cc2ccc3c(c2)OCO3)CC1 | -5.8% |
| O=C1N/C(=N/O)S/C1=C/c1cccc([N+](=O)[O-])c1 | -24.9% |
| CC1(C)CC(=O)/C(=C(\O)CCCN2C(=O)c3ccccc3C2=O)C(=NCCO)C1 | -17.2% |
| O=C(CCCNS(=O)(=O)c1cccc2nsnc12)NCc1ccc(Cl)cc1 | -12% |
| Cc1nn(CCCC(=O)NC(C)c2ccccc2)c(=O)c2nn(-c3ccccc3)c(C)c12 (stereo not given) | -16.8% |
| C/C(=N\NC(=O)c1nn(C)cc1Br)c1ccncc1 | -3.7% |
| COc1ccc(-c2noc(C3CCCN(C(=O)c4cccc(F)c4)C3)n2)cc1 (stereo not given) | -12.2% |
| COc1ccc(OC)c(/C=N\NC(=O)c2c(C)nc3cc(C)ccn23)c1 | -8.5% |
| Cc1c(C)c2ccc(OCC(=O)Nc3cccnc3)cc2oc1=O | -45.6% |
| Cc1c(C(C)(C)C)s/c(=N/S(=O)(=O)c2ccccc2)n1C | 3% |
| COc1ccc(C)cc1NS(=O)(=O)c1ccc(-c2cnc(C3CC3)o2)cc1 | 25.1% |
| OCCN(CC#CCC(O)(c1ccccc1)C1CCCC1)CCO (stereo not given) | -2% |

| Structure (SMILES) | inhibition |
| --- | --- |
| Cc1ccc(-c2nc3ccccc3n3nnnc23)cc1 | -53.8% |
| N#CC(C#N)=c1ccc2c(c1)N1C3=C(CCCC3)CC3CCCCC31N=2 (stereo not given) | 7% |
| OCCC1CN(Cc2cccc(-c3ccco3)c2)CCN1Cc1ccsc1 (stereo not given) | -17.2% |
| CNCCCOc1ccc(C)cc1Br | 13.5% |
| CNC(=O)Cc1csc2ccc(Cl)cc12 | -7.2% |
| O=C(N/N=C(/CC(=O)c1cccs1)C(F)(F)F)c1ccc(O)cc1 | -19.9% |
| O=C(O)/C=C/C(=O)NC1CCS(=O)(=O)C1 (stereo not given) | 99.9% (active) |
| NC(=O)c1ccc(Oc2ccc(Cl)cc2)c([N+](=O)[O-])c1 | 2.7% |
| O=C(COC(=O)c1ccccc1C(=O)c1ccccc1)Nc1ccc(SC(F)F)cc1 | 7.1% |
| COc1ccc(C2C(C(N)=O)=C(C)Nc3ncnn32)cc1 (stereo not given) | -4.5% |
| COc1ccc2c(CSc3nnc(-c4cccnc4)n3-c3ccccc3F)cc(=O)oc2c1 | -12.1% |
| COc1cccc2c(Nc3ccccc3C)cc(C)nc12 | 6.4% |
| Cc1ccc(C)c(S(=O)(=O)N=Nc2c(O)[nH]c3ccccc23)c1 | -24.6% |
| Cc1cccc(C(=O)NC(=O)Nc2c(C)cc(C)nc2C)c1 | -46.9% |
| COc1ccc(C(O)(C(C)C)C(CN2CCOCC2)c2ccccc2)cc1 (stereo not given) | 5.4% |
| Cc1ccc(NC(=O)c2sc(C)nc2C)c(C)c1 | -0.8% |
| Cc1ccc(-n2c(-c3ccccc3)c[n+]3c2CCc2ccccc2-3)c(C)c1 | 66% (active) |
| O=C(CN(Cc1ccc(Br)cc1)S(=O)(=O)c1ccccc1)NCc1cccnc1 | 14.5% |
| Cc1ccc(C(=O)NS(=O)(=O)c2ccc(C)cc2)cc1 | -2.7% |
| CC1CCCN(S(=O)(=O)c2ccc3oc(=O)ccc3c2)C1 (stereo not given) | -39.5% |
| CCN(CC)CCCNC1=C(Cl)C(=O)c2ccccc2C1=O | 98.9% (active) |
| CCc1oc2ccccc2c1C(=O)c1cc(Br)c(O)c(Br)c1 | 87.3% (active) |
| CC(Sc1nnc(N)s1)C(=O)Nc1ccc(N2CCOCC2)cc1 (stereo not given) | -20.5% |
| O=C(NC1CCCCCC1)c1cc(S(=O)(=O)N2CCCCC2)ccc1N1CCOCC1 | -7.1% |
| O=C(COc1ccc(Cl)cc1)Nc1ncc([N+](=O)[O-])s1 | 73.5% (active) |

Source: PubChem BioAssay AID1578 (Sanford-Burnham Center for Chemical Genomics, 2009)
